The source of these data is PubChem BioAssay.

Experiment [1] can be described thus: inhibitors of TNFa-induced NFkB p65 translocation, primary screen, imaging, HUVEC, MLSMR starter and 10KST1 sets (AID 438).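 Also: compound added about 3h40 before a 20 min TNFalpha stimulation.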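 As to inhibition: signal is the nuclear over cytoplasmic p65 intensity ratio per well.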 Conditions: HUVEC TNFa-induced p65 nuclear translocation; cell count: measured here: nuclei count (cytotoxicity indicator), at 2.08 µM; inhibition: at 2 µM, stronger effect = higher value, 0% TNFa-plus-vehicle, 100% no-TNFa wells.
Experiment [2] in a line: reduction of polyQ htt aggregates in cells – imaging, exon1htt(103Q)mCFP cells, high-content imaging, primary screen (AID 483;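 active = visual image review flags a hit and inhibition of aggregation exceeds 20%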;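 also: compound exposure lasted 3 days before fixation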;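 as to nuclei count: percent of the per-plate median nuclei count of sample wells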). Conditions: exon1htt(103Q)mCFP cell line, aggregate imaging, at 2 µM; inhibition of aggregation: stronger effect = higher value; nuclei count: measured here: cell count, toxicity.
The nature of experiment [3]: endothelial E-selectin expression blockers – imaging, HUVEC, immunofluorescence, MLSMR starter and 10KST1 sets, primary screen (AID 487;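 active = visually confirmed hit in the image check and inhibition above 20%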;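 as to inhibition: signal is fraction of cell area covered by stained E-selectin grains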;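 as to nuclei count: 100% = median nuclei count of all wells on the same plate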). Conditions: HUVEC TNFalpha-induced E-selectin immunofluorescence imaging, at 2 µM; inhibition: stronger effect = higher value; nuclei count: measured here: cell number, toxicity.
For experiment [4], the target named is Voltage-gated potassium channel subunit beta-2 (Rattus norvegicus) (UniProt P62483). As to the kind of experiment: inhibitors of rat Kvbeta2 reductase activity – biochemical, NADPH fluorescence, primary screen (AID 622;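 active = fluorescence slope higher than the sample average by over 3 SD, cut at about -0.22 in these data, passing the limit was not always enough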;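 also: slope of raw intensity against log time taken from 70 to 1610 s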). The settings on record: recombinant KvBeta, 4-cyanobenzaldehyde reduction, at 10 µM, stronger effect = higher value.
The target is the same in experiment [5]. The experiment in a line: enhancers of rat Kvbeta2 NADPH turnover – biochemical, NADPH fluorescence, primary screen (AID 623;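 active = NADPH fluorescence slope more negative than the mean of all samples by about 3 SD, 99.7% confidence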;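 also: fluorescence intensity change per second fitted from 20 to 320 s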). Conditions: Recombinant KvBeta, NADPH fluorescence decrease slope, 10 min; at 10 µM; stronger effect = lower value.
The target of experiment [6] is Alpha-2C adrenergic receptor (Homo sapiens) (UniProt P18825). As to the kind of experiment: compounds altering alpha2C-coupled GIRK flux – cell-based, HEK293 alpha2C/GIRK1/2, thallium flux, primary screen (AID 624;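 active = fluorescence slope after compound addition differing from the mean of all screened samples at 99.7% confidence, in either direction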;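 also: slope of fluorescence ratio to pre-addition baseline per second over 15 to 24 s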). The settings on record: thallium flux BTC fluorescence, at 10 µM, actives lie on both sides.
Experiment [7] in a line: blockers of RIG-like receptor reporter activation – cell-based, Sendai virus stimulus, luciferase, 10K MLSCN set, TLR/RLR signaling modifier project, primary screen (AID 602276;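 active = inhibition at or above 50% at 10 µM; inactive = inhibition below 50%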;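 also: firefly luciferase from ISG56 promoter only with Renilla not read in this screen; 0% = Sendai virus plus DMSO and 100% = medium plus DMSO without virus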). Conditions: HEK293 RL24 IRF3 luciferase reporter, at 10 µM, stronger effect = higher value.
A short description of experiment [8]: TLR3 IRF3 reporter activation blockers – cell-based, poly I:C stimulus, luciferase, 10K MLSCN set, primary screen (AID 602277;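 active = inhibition of the reporter signal at or above 50%; inactive = inhibition below 50%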). The settings on record: HEK293-TLR3 RL24 IRF3 luciferase reporter, at 10 µM, stronger effect = higher value.

The source made the active and inactive calls.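 The calls were made as follows, unless noted: active = inhibition above 20% together with a positive visual image hit; inconclusive = visual image hit but inhibition not above 20%; inactive = no visual image hit.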

Chain of Alpha-2C adrenergic receptor (Homo sapiens) (P18825 whole entry, looked up): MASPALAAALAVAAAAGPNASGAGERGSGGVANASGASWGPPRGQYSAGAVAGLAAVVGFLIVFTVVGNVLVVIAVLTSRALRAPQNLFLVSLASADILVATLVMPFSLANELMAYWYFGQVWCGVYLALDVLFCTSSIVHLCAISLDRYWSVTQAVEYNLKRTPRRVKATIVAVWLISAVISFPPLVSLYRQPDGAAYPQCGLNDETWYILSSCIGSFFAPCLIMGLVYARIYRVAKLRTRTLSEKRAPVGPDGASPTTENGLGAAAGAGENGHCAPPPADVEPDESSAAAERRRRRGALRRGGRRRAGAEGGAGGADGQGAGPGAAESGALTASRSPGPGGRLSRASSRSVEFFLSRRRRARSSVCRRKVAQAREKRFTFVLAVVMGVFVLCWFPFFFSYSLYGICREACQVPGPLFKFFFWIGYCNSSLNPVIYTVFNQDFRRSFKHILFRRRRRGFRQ
Chain of Voltage-gated potassium channel subunit beta-2 (Rattus norvegicus) (P62483 whole entry, looked up): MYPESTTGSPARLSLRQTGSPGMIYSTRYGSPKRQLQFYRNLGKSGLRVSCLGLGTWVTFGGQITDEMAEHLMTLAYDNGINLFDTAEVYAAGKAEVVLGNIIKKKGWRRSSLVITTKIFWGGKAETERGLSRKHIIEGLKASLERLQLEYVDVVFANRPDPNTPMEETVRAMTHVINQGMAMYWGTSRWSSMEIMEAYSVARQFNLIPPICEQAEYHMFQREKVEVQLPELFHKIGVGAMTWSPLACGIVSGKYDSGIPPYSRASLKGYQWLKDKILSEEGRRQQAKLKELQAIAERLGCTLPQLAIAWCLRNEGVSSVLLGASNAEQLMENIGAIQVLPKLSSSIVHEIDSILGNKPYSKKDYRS

With `COC(=O)c1ccc(NC(=O)Cn2nnc3ccccc32)cc1`, the cell count in experiment [1] came out at 445. In addition, the inhibition in experiment [1] was -10.2% (inactive); in experiment [3], -8.2% (inactive); in experiment [7], -21.8% (inactive); in experiment [8], -69.7% (inactive). For the same molecule, the inhibition of aggregation in experiment [2] was 8.3% (inactive). Also, the nuclei count in experiment [2] and in experiment [3] was 134% in each case. For the same molecule, in experiment [4], the fluorescence slope is -0.377 (inactive). Moreover, the NADPH fluorescence slope in experiment [5] was -5.8e-05 (inactive). In addition, the slope in experiment [6] was 0.0057 (inactive).

Regarding `Cc1sc2nc(CN3CCN(S(=O)(=O)c4cccc5nonc45)CC3)[nH]c(=O)c2c1C`, in experiment [1], the cell count was 661. The inhibition in experiment [1] was -16.4% (inactive); in experiment [3], -55.1% (inactive); in experiment [7], 3.59% (inactive); in experiment [8], 1.1% (inactive). Also, the inhibition of aggregation in experiment [2] is 11.8% (inactive). Besides, the nuclei count in experiment [2] came out at 60.7%; in experiment [3] it was 116%. Besides, the fluorescence slope in experiment [4] was -0.411 (inactive). In addition, the NADPH fluorescence slope in experiment [5] is -5.6e-05 (inactive). The slope in experiment [6] was 0.00421 (inactive).

Consider `CCCC(C)c1nnc(NC(=O)C2CCCO2)s1` (centres undefined), for which the cell count in experiment [1] was determined as 575. Besides, the inhibition in experiment [1] is 0% (inactive); in experiment [3], 9.1% (inactive); in experiment [7] it was -3.58% (inactive); in experiment [8], -11.9% (inactive). Besides, the inhibition of aggregation in experiment [2] is -11.3% (inactive). Moreover, the nuclei count in experiment [2] is 97.6%; in experiment [3], 103%. Further, the fluorescence slope in experiment [4] was -0.524 (inactive). For the same molecule, the NADPH fluorescence slope in experiment [5] was -4e-05 (inactive). In addition, in experiment [6], the slope was 0.00609 (inactive).

`COc1ccccc1NC(=O)CSc1nnc(-c2ccncc2)n1CC1CCCO1` (centres undefined): the cell count in experiment [1] worked out at 626. Also, the inhibition was 20.6% (inactive) in experiment [1], 25.2% (inactive) in experiment [3], 14.4% (inactive) in experiment [7] and 98.5% (active) in experiment [8]. In addition, the inhibition of aggregation in experiment [2] is -8.1% (inactive). In addition, the nuclei count in experiment [2] came to 92.8%; in experiment [3], 100%. Further, the fluorescence slope in experiment [4] was -0.462 (inactive). For the same molecule, in experiment [5], the NADPH fluorescence slope was -1.1e-06 (inactive). Further, the slope in experiment [6] is 0.00619 (inactive).

Take `Cc1nn(C(=O)c2ccc3c(c2)OCO3)c(N)c1-c1ccccc1`: in experiment [1], the cell count turned out to be 581. For the same molecule, the inhibition in experiment [1] was 5.1% (inactive); in experiment [3], -19.8% (inactive); in experiment [7], -23.3% (inactive); in experiment [8] it was -108% (inactive). Besides, the inhibition of aggregation in experiment [2] is 11.7% (inactive). Moreover, the nuclei count stood at 91.3% in experiment [2] and 106% in experiment [3]. Further, the fluorescence slope in experiment [4] is -0.451 (inactive). Further, the NADPH fluorescence slope in experiment [5] was 1.4e-05 (inactive). Also, in experiment [6], the slope was 0.00618 (inactive).

For `CC(C)Cn1c(CN(Cc2ccccc2)Cc2ccccc2)nc2c1c(=O)n(C)c(=O)n2C`, the cell count in experiment [1] is 567. The inhibition was -1% (inactive) in experiment [1], -12.8% (inactive) in experiment [3], 9.97% (inactive) in experiment [7] and 12.9% (inactive) in experiment [8]. The inhibition of aggregation in experiment [2] is 1.4% (inactive). Besides, the nuclei count in experiment [2] was 124%; in experiment [3] it was 117%. The fluorescence slope in experiment [4] was -0.518 (inactive). For the same molecule, in experiment [5], the NADPH fluorescence slope was -1.8e-05 (inactive). In addition, the slope in experiment [6] is 0.00724 (inactive).

Regarding `Cn1c(=O)c2c(nc(SCC(=O)NCc3ccco3)n2C)n(C)c1=O`, in experiment [1], the cell count turned out to be 616. The inhibition in experiment [1] is 1.7% (inactive); in experiment [3] it was -63.1% (inactive); in experiment [7] it was 3.04% (inactive); in experiment [8], 5.37% (inactive). Moreover, in experiment [2], the inhibition of aggregation was 19% (inactive). Besides, the figures for the nuclei count in experiment [2] and in experiment [3] were 78.5% and 100%, respectively. Further, the fluorescence slope in experiment [4] was -0.611 (inactive). Further, the NADPH fluorescence slope in experiment [5] is 1.2e-05 (inactive). The slope in experiment [6] was 0.00578 (inactive).

Turning to `CC(C)(C)SCCNC(=O)CSc1ccccc1`, in experiment [1], the cell count worked out at 636. The inhibition is -11% (inactive) in experiment [1], -42.9% (inactive) in experiment [3], -20.5% (inactive) in experiment [7] and -23.4% (inactive) in experiment [8]. In experiment [2], the inhibition of aggregation was 8.5% (inactive). The figures for the nuclei count in experiment [2] and in experiment [3] were 93% and 78.7%, respectively. In experiment [4], the fluorescence slope was -0.586 (inactive). In addition, the NADPH fluorescence slope in experiment [5] was -2.1e-05 (inactive). The slope in experiment [6] was 0.00555 (inactive).

`O=C(CSc1nc2c(c(=O)n1-c1ccc(F)cc1)SCC2)NCC1CCCO1` (centres undefined): in experiment [1], the cell count was found to be 256. For the same molecule, the inhibition is 9.8% (inactive) in experiment [1], -8.7% (inactive) in experiment [3], 17.7% (inactive) in experiment [7] and 19.7% (inactive) in experiment [8]. For the same molecule, the inhibition of aggregation in experiment [2] is 16.7% (inactive). Further, the nuclei count came out at 94.5% in experiment [2] and 78.2% in experiment [3]. Also, the fluorescence slope in experiment [4] was -0.462 (inactive). The NADPH fluorescence slope in experiment [5] is -5.5e-05 (inactive). In addition, the slope in experiment [6] is 0.00463 (inactive).

With `COC(=O)c1ccc(NC(=O)C2CC(=O)N(c3cc(C)ccc3C)C2)cc1` (centres undefined), the cell count in experiment [1] was found to be 504. In addition, the inhibition in experiment [1] is 6.6% (inactive); in experiment [3], -29.9% (inactive); in experiment [7], -15.3% (inactive); in experiment [8], -26.3% (inactive). Moreover, in experiment [2], the inhibition of aggregation is 8.1% (inactive). Besides, the nuclei count was determined as 92.6% in experiment [2] and 95.1% in experiment [3]. In experiment [4], the fluorescence slope is -0.587 (inactive). Further, in experiment [5], the NADPH fluorescence slope was -9.6e-06 (inactive). In addition, the slope in experiment [6] is 0.00549 (inactive).

With `Cc1cc(C)cc(NC(=O)CCNS(=O)(=O)c2ccc3c(c2)oc(=O)n3C)c1`, the cell count in experiment [1] is 755. Moreover, the inhibition in experiment [1] is -14.1% (inactive); in experiment [3], -79.9% (inactive); in experiment [7], 20.7% (inactive); in experiment [8], 22.7% (inactive). Moreover, the inhibition of aggregation in experiment [2] was -14.6% (inactive). The nuclei count in experiment [2] is 120%; in experiment [3] it was 100%. The fluorescence slope in experiment [4] is -0.601 (inactive). The NADPH fluorescence slope in experiment [5] was -3.2e-05 (inactive). In addition, in experiment [6], the slope was 0.00584 (inactive).

On to `COCCCN(C)C1CCN(C(=O)Nc2ccc(F)cc2)CC1`, for which the cell count in experiment [1] was determined as 610. In addition, the inhibition is -1.3% (inactive) in experiment [1], -49.7% (inactive) in experiment [3], 11% (inactive) in experiment [7] and 36.9% (inactive) in experiment [8]. For the same molecule, the inhibition of aggregation in experiment [2] was -8.7% (inactive). Further, the nuclei count in experiment [2] stood at 108%; in experiment [3], 102%. In addition, in experiment [4], the fluorescence slope is -0.582 (inactive). Moreover, in experiment [5], the NADPH fluorescence slope was -1.9e-06 (inactive). Further, the slope in experiment [6] is 0.00654 (inactive).

As for `COc1cccc(C(=O)OCn2nnc3ccccc3c2=O)c1`, in experiment [1], the cell count came out at 592. The inhibition in experiment [1] was -5.6% (inactive); in experiment [3], -14.7% (inactive); in experiment [7] it was 17.1% (inactive); in experiment [8], 31.3% (inactive). In experiment [2], the inhibition of aggregation was 16.9% (inactive). For the same molecule, the nuclei count in experiment [2] was 89.6%; in experiment [3], 119%. In addition, in experiment [4], the fluorescence slope was -0.616 (inactive). Also, in experiment [5], the NADPH fluorescence slope was 4.3e-05 (inactive). The slope in experiment [6] was 0.00615 (inactive).

Consider `CC(C)N(Cc1nc(-c2ccc(Cl)cc2)no1)C(=O)CN(C)S(=O)(=O)c1ccc(Cl)cc1`, for which the cell count in experiment [1] was 629. Further, the inhibition was -2.8% (inactive) in experiment [1], -53.8% (inactive) in experiment [3], 20.4% (inactive) in experiment [7] and 25.9% (inactive) in experiment [8]. Also, the inhibition of aggregation in experiment [2] was -11.8% (inactive). Further, the nuclei count stood at 95.7% in experiment [2] and 106% in experiment [3]. Moreover, in experiment [4], the fluorescence slope is -0.467 (inactive). Moreover, in experiment [5], the NADPH fluorescence slope was -5.4e-05 (inactive). Besides, the slope in experiment [6] was 0.00647 (inactive).
